Growth data for 9 compounds are collected here from PubChem BioAssay (NCI).

This is part of a sample that, as a whole, favours compounds with a hit. Of some 83,000 tested, about 20% had one in any assay.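 In brief: 96-well plates, 48 h treatment, single concentration, percent growth endpoint.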 Values without a mark were called inactive. Calls of active or inactive are those of the source. Rule for the calls: active = growth percent below 10; inactive = the rest.

Holding throughout (test): NCI-60 one-dose screen, 48 h (100 = growth as untreated, 0 = no growth, -100 = all killed)
The test system of one assay is SR leukemia. The conditions noted are these: 10 µM unless noted.
A further assay deals with RPMI-8226 leukemia. The conditions noted are these: 10 µM unless noted.
The test system of another assay is OVCAR-8 ovarian. The conditions noted are these: 10 µM unless noted.
For another assay, the system named is OVCAR-5 ovarian. The conditions noted are these: 10 µM unless noted.
In another assay the test system is OVCAR-4 ovarian. The conditions noted are these: 10 µM.
In a further assay the test system is SK-OV-3 ovarian. The conditions noted are these: 10 µM unless noted.
The next assay concerns IGROV1 ovarian. The conditions noted are these: 10 µM unless noted.
A further assay deals with OVCAR-3 ovarian. The conditions noted are these: 10 µM unless noted.
In another assay the test system is HS 578T breast. The conditions noted are these: 10 µM unless noted.
Another assay has as its system NCI/ADR-RES ovarian. The conditions noted are these: 10 µM unless noted.
The test system of another assay is T-47D breast. The conditions noted are these: 10 µM unless noted.
For another assay, the system named is MDA-MB-435 melanoma. The conditions noted are these: 10 µM unless noted.
The next assay deals with SW-620 colon. The conditions noted are these: 10 µM unless noted.
The test system of a further assay is MCF7 breast. The conditions noted are these: 10 µM unless noted.
For a further assay, the system named is HCC-2998 colon. The conditions noted are these: 10 µM unless noted.
For the next assay, the system named is KM12 colon. The conditions noted are these: 10 µM unless noted.
Another assay deals with HCT-116 colon. The conditions noted are these: 10 µM unless noted.

As to `Cn1cc(-c2noc(-c3cn(C)c4ncccc34)n2)c2cc(Cl)ccc21`, the growth in the assay on SR leukemia was 82.2%; with RPMI-8226 leukemia, 96.6%; in the assay with OVCAR-8 ovarian it was 96%; in the assay on OVCAR-5 ovarian it was 79.7%; with OVCAR-4 ovarian it was 98.3%; with SK-OV-3 ovarian, 89%. Moreover, the growth with IGROV1 ovarian is 99.8%; in the assay with OVCAR-3 ovarian, 109%; in the assay on HS 578T breast, 111%; in the assay with NCI/ADR-RES ovarian it was 89.8%; in the assay on T-47D breast, 54.2%; in the assay on MDA-MB-435 melanoma it was 87%. Also, the growth is 89% in the assay with SW-620 colon, 62.1% in the assay with MCF7 breast, 99.8% in the assay on HCC-2998 colon and 103% in the assay on KM12 colon.

On to `COc1cc(NCc2ccccc2O)c2ncccc2c1`, for which the growth in the assay on SR leukemia is 82.4%; in the assay on RPMI-8226 leukemia, 46.9%; in the assay with OVCAR-8 ovarian, 102%; in the assay on OVCAR-5 ovarian, 69.6%; in the assay on OVCAR-4 ovarian it was 82.3%; with SK-OV-3 ovarian, 107%. For the same compound, the growth in the assay on IGROV1 ovarian is 90.4%; in the assay with OVCAR-3 ovarian it was 97.2%; with HS 578T breast, 149%; with NCI/ADR-RES ovarian, 71.9%; in the assay on T-47D breast, 90.4%; in the assay on MDA-MB-435 melanoma, 103%. Further, the growth in the assay on SW-620 colon is 102%; in the assay on HCT-116 colon, 64%; in the assay with HCC-2998 colon it was 108%; with KM12 colon it was 103%.

`COCCCNc1nc(NC(=O)c2cc(OC)cc(OC)c2)cc(-c2cccnc2)n1`: the growth was 80.6% in the assay with SR leukemia; 69.3% in the assay with RPMI-8226 leukemia; 79.3% with OVCAR-8 ovarian; 95.7% in the assay with OVCAR-5 ovarian; 108% in the assay with OVCAR-4 ovarian; 105% in the assay with SK-OV-3 ovarian. Moreover, the growth is 102% in the assay on IGROV1 ovarian; 113% in the assay on OVCAR-3 ovarian; 95.3% in the assay on HS 578T breast; 83.5% in the assay on NCI/ADR-RES ovarian; 63.8% with T-47D breast; 100% in the assay with MDA-MB-435 melanoma. Moreover, the growth with SW-620 colon was 101%; in the assay with MCF7 breast, 97.8%; in the assay with HCT-116 colon it was 90.3%; in the assay with HCC-2998 colon, 110%; with KM12 colon it was 103%.

For `O=C(Nc1cc(-c2cccnc2)nc(NCCCN2CCOCC2)n1)c1cc(Br)cc(C(F)(F)F)c1`, the growth with SR leukemia was 4.25% (active); in the assay with RPMI-8226 leukemia, 30.2%; with OVCAR-8 ovarian, 58.6%; in the assay on OVCAR-5 ovarian it was 81.4%; in the assay on OVCAR-4 ovarian, 62.2%; in the assay with SK-OV-3 ovarian, 92.3%. Besides, the growth in the assay with IGROV1 ovarian was 63.1%; with OVCAR-3 ovarian it was 79.9%; in the assay on HS 578T breast it was 54%; in the assay with NCI/ADR-RES ovarian, 56.6%; in the assay on T-47D breast, 46.4%; in the assay with MDA-MB-435 melanoma, 9.55% (active). Also, the growth with MCF7 breast was 38.6%; with HCT-116 colon, 35.7%; in the assay on HCC-2998 colon, 37.8%; in the assay on KM12 colon it was 80%.

For `CC1(C(=O)O)CCC(N)(C(=O)O)C1(C)C` (stereo not drawn), the growth was 105% in the assay on SR leukemia; 91.9% in the assay with RPMI-8226 leukemia; 111% in the assay on OVCAR-8 ovarian; 115% in the assay on OVCAR-5 ovarian; 104% in the assay on OVCAR-4 ovarian; 97% in the assay on SK-OV-3 ovarian. The growth is 108% in the assay on IGROV1 ovarian; 102% with OVCAR-3 ovarian; 127% with HS 578T breast; 118% in the assay on NCI/ADR-RES ovarian; 98.4% in the assay with T-47D breast; 115% in the assay with MDA-MB-435 melanoma. For the same compound, the growth in the assay with SW-620 colon was 108%; in the assay with MCF7 breast, 99.5%; with HCT-116 colon, 110%; with HCC-2998 colon it was 120%; with KM12 colon, 111%.

For `COc1ccc(-c2cc(-c3ccccc3)nc(SCCCCCC(=O)NO)n2)cc1`, the growth is 21.9% in the assay on SR leukemia; 21.2% in the assay on RPMI-8226 leukemia; 36.1% in the assay with OVCAR-8 ovarian; 41.4% in the assay on OVCAR-5 ovarian; 80.1% in the assay on OVCAR-4 ovarian; 50.3% with SK-OV-3 ovarian. Moreover, the growth in the assay with IGROV1 ovarian is 51.7%; in the assay with OVCAR-3 ovarian, 65%; in the assay on HS 578T breast it was 56%; in the assay on NCI/ADR-RES ovarian, 56.9%; with T-47D breast it was 22.7%; with MDA-MB-435 melanoma, 37.5%. The growth was 49.8% with MCF7 breast, 21.6% in the assay on HCT-116 colon, 78.8% in the assay with HCC-2998 colon and 70.8% in the assay with KM12 colon.

Regarding `C=CC1=C(C)C2=NC1=CC1=NC(=CC3=C(C)C4=C(O)C(C(=O)O)C(=C5NC(=C2)C(C)C5CCC(=O)O)C4=N3)C(CC)=C1C` (stereo not drawn), the growth is 95.5% with SR leukemia; 102% in the assay with RPMI-8226 leukemia; 107% with OVCAR-8 ovarian; 114% with OVCAR-5 ovarian; 103% in the assay on OVCAR-4 ovarian; 119% in the assay on SK-OV-3 ovarian. The growth in the assay on IGROV1 ovarian was 106%; in the assay on OVCAR-3 ovarian, 107%; in the assay with HS 578T breast, 105%; with NCI/ADR-RES ovarian it was 114%; with T-47D breast, 123%; in the assay on MDA-MB-435 melanoma it was 120%. Moreover, the growth is 104% in the assay on SW-620 colon; 113% in the assay with MCF7 breast; 101% with HCT-116 colon; 109% in the assay on HCC-2998 colon; 105% in the assay with KM12 colon.

With `O=C1COCCN1c1ccc(NCc2cn(Cc3ccc(F)cc3)c3ccccc23)cc1`, the growth in the assay on SR leukemia is 94.4%; in the assay on RPMI-8226 leukemia, 41.7%; with OVCAR-8 ovarian it was 70.5%; in the assay with OVCAR-5 ovarian, -40.3% (active); with OVCAR-4 ovarian, -6.07% (active); in the assay on SK-OV-3 ovarian it was 20.3%. Besides, the growth was -18.9% (active) in the assay on IGROV1 ovarian; 3.96% (active) in the assay with OVCAR-3 ovarian; 72% in the assay with HS 578T breast; 72.1% in the assay with NCI/ADR-RES ovarian; -19.8% (active) with T-47D breast; 99.1% in the assay on MDA-MB-435 melanoma. Moreover, the growth was 28.1% in the assay with SW-620 colon; 4.76% (active) in the assay with MCF7 breast; 6.21% (active) in the assay with HCT-116 colon; 81.9% in the assay on HCC-2998 colon; 98.6% in the assay on KM12 colon.

For `Nc1nc(N)c2c(n1)NC(c1ccc(F)cc1)C1CCc3ccccc3C1=N2` (stereo not drawn), the growth in the assay on SR leukemia was 9.32% (active); in the assay with RPMI-8226 leukemia, 42.3%; with OVCAR-8 ovarian, 70.4%; with OVCAR-5 ovarian, 110%; with OVCAR-4 ovarian it was 36%; in the assay with SK-OV-3 ovarian, 63.9%. Further, the growth with IGROV1 ovarian was 83.6%; with OVCAR-3 ovarian, 48.2%; with HS 578T breast it was 84.1%; in the assay with NCI/ADR-RES ovarian it was 43.7%; with T-47D breast, 49.7%; in the assay with MDA-MB-435 melanoma it was 54.4%. Besides, the growth with SW-620 colon is 67.3%; in the assay on MCF7 breast it was 26.9%; with HCC-2998 colon, 71.2%; in the assay on KM12 colon, 50.1%.
